# Test system: Perkinsus marinus PRA240
# Experiment: ATP content (proliferation) relative to DMSO control; higher = more parasite growth (less inhibition)
# Details: 20 µM; 4 days
# Method: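 Perkinsus marinus PRA240 trophozoites (2-5x10^6 cells/ml, 100 µl, 96-well) were exposed once to MMV Malaria Box compounds at 20 µM (0.1% DMSO) in triplicate. ATP content (ATPlite bioluminescence) was read at day 4 post-exposure and normalised to DMSO + cells control wells (100% activity). Compounds were identified by joining plate and well to the Malaria Box list.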
row,SMILES,ATP content [%]
1,O=c1cc(NC2CCN(CCCc3ccccc3)CC2)c2cc(Cl)ccc2o1,167
2,CCCCC(O)(c1ccc(Cl)cc1)C(CN1CCOCC1)c1ccc(Cl)cc1 (stereo not drawn),131
3,CC(NCc1ccccc1)c1cc(Cl)ccc1O (stereo not drawn),85.9
4,Cc1ccc(C2CC(C(F)(F)F)n3nc(C(=O)N4CCN(C(c5ccccc5)c5ccccc5)CC4)cc3N2)cc1 (stereo not drawn),144
5,Cc1cc(N(C)C)nc(Nc2ccc(NC(=O)Nc3ccccc3)cc2)n1,85.9
6,O=C(Nc1ccc(Cl)cc1)N1CCN(c2ccc3nncn3n2)CC1,124
7,Cc1ccc2nc(C)cc(Nc3cccc(C(F)(F)F)c3)c2c1,121
8,CCn1nc(-c2ccc(C(=O)OC)cc2)nc2c(=O)n(C)c(=O)nc1-2,1.37
9,COc1ccc(C(=O)C(CCC(CNC(C)(C)C)C(=O)c2ccc(OC)cc2)CNC(C)(C)C)cc1 (stereo not drawn),120
10,OC1=C2C(=Nc3ccccc3SC2c2ccc(Br)cc2)c2ccccc21 (stereo not drawn),45.9
11,CC(C)(C)c1ccc2c(c1)CN(Cc1ccc(Cl)cc1)CO2,107
12,CCOc1ccc(C=Cc2nc(=O)c3ccccc3o2)cc1,14.6
13,O=c1nc(C=Cc2ccc(Br)cc2)oc2ccccc12,11.1
14,COc1ccc2c(c1)C1(Nc3ccccc3-c3nc4ccccc4n31)C(=O)N2 (stereo not drawn),113
15,CCN(CC)CCNc1ncnc2c1[nH]c1ccc(Br)cc12,141
16,Oc1ccccc1CN1CCN(C(c2ccccc2)c2ccccc2)CC1,128
17,CCOc1cc2c(cc1OCC)C(c1cc(Cl)ccc1O)NCC2 (stereo not drawn),91.6
18,COc1ccc(C2c3ccc4ccccc4c3Oc3ncn(CCCn4ccnc4)c(=N)c32)cc1OC (stereo not drawn),121
